{"source": "PubChem BioAssay", "key": {"[1]": {"molecular_target": "Nuclear receptor coactivator 3 (Homo sapiens) (UniProt Q9Y6Q9)", "sequence (Q9Y6Q9 whole entry, looked up, the tested form may be a part)": "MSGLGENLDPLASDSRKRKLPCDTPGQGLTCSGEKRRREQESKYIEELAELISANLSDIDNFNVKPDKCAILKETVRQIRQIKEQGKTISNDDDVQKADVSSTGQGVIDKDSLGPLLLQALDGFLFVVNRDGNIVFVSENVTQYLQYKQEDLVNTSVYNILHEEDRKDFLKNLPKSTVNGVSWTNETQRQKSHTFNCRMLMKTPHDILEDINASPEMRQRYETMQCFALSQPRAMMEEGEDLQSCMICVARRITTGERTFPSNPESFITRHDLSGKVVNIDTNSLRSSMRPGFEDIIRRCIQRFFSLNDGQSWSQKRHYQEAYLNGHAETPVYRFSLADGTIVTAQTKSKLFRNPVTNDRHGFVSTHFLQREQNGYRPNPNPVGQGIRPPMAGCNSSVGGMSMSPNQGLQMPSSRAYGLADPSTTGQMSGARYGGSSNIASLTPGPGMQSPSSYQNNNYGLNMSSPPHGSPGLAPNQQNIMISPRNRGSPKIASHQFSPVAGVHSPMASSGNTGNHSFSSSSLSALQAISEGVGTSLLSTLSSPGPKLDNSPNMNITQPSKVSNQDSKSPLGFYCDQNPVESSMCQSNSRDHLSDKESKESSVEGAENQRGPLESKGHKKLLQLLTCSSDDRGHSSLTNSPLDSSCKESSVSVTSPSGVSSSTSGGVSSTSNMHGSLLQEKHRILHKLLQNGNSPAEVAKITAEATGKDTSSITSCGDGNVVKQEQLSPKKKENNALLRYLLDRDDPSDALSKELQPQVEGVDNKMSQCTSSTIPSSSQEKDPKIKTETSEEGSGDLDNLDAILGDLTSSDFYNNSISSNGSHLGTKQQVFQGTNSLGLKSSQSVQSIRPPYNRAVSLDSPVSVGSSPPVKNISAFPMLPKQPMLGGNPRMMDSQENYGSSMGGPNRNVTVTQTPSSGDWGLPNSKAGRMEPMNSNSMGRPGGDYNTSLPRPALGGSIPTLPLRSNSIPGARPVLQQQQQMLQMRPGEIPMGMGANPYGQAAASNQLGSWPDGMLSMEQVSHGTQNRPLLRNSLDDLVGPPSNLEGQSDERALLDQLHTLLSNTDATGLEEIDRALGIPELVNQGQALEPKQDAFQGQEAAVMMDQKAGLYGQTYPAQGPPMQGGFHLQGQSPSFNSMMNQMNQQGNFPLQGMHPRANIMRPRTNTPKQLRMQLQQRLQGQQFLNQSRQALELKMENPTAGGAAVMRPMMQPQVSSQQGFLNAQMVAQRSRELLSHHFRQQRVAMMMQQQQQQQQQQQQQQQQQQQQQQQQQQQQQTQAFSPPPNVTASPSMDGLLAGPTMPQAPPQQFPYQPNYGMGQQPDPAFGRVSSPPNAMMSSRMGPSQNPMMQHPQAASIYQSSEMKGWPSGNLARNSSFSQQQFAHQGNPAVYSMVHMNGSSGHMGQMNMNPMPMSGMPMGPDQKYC", "assay": "NCOA3 GAL4-fusion reporter inhibition – cell-based, luminescence, quadruplicate, confirmation (AID 588792;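 active = mean inhibition over 43.08%, the solvent-only control mean plus 3 SD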;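 note: 0% = DMSO treated cells and 100% = gossypol at 36 µM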)", "details": "HEK293 GAL4-SRC3 luciferase reporter, at 3.6 µM, active compounds read high"}, "[2]": {"system": "transactivating tegument protein VP16 (Human herpesvirus 1), Gal4-VP16 luciferase reporter", "assay": "repression of VP16-driven luciferase reporter – cell-based, luminescence, high throughput, counter-screen for SRC3 inhibitor project (AID 588794; in the data active = inhibition above about 30%)", "details": "mammalian cells, at 3.6 µM, active compounds read high"}, "[3]": {"assay": "StAR promoter reporter inhibitors, counter-screen for LRH-1 inverse agonist project, cell-based, luminescence, high throughput (AID 651611; in the data active = inhibition above about 28%)", "details": "StAR promoter luciferase reporter counterscreen, at 3.6 µM, active compounds read high"}, "[4]": {"molecular_target": "Nuclear receptor subfamily 5 group A member 2 (Homo sapiens) (UniProt O00482)", "sequence (O00482 whole entry, looked up)": "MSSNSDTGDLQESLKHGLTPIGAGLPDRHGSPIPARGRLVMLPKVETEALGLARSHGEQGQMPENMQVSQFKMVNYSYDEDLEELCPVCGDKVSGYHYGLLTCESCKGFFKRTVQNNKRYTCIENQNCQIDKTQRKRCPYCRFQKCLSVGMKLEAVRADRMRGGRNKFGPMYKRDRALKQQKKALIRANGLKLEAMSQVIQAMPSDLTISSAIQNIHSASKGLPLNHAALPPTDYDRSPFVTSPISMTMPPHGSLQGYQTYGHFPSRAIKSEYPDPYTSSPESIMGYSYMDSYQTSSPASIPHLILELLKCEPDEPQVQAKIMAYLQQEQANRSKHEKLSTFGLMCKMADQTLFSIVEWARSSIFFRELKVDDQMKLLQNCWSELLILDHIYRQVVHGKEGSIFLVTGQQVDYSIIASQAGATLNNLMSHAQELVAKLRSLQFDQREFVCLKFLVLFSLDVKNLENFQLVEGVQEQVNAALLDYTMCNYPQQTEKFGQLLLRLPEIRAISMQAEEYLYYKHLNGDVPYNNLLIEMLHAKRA", "assay": "NR5A2 activity suppression in reporter cells – cell-based, luminescence, confirmation (AID 651613; in the data active = inhibition above about 42%;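 note: HEK293T cells co-transfected with LRH-1 and StAR promoter luciferase reporter; 0% = vehicle wells and 100% = parental cells lacking receptor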)", "details": "cell-based LRH-1 luciferase reporter, inverse agonism; at 3.6 µM; active compounds read high"}, "[5]": {"molecular_target": "Steroidogenic factor 1 (Homo sapiens) (UniProt Q13285)", "sequence (Q13285 whole entry, looked up)": "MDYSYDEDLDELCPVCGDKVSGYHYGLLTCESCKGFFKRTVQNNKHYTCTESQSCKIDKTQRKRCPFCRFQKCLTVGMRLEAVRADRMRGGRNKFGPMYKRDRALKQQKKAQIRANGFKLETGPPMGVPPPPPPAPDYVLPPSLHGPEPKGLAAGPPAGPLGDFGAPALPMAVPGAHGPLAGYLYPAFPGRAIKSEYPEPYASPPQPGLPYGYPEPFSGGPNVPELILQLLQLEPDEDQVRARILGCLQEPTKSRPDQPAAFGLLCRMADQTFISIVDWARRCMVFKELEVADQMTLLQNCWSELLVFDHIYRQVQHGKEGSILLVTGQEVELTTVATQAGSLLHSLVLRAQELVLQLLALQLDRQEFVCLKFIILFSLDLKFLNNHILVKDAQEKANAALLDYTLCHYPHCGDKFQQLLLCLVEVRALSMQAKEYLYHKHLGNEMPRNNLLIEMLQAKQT", "assay": "inverse agonism at SF1 nuclear receptor – cell-based, luminescence, high throughput, counter-screen for LRH-1 inverse agonist project (AID 651614; in the data active = inhibition above about 44%;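 note: cells cotransfected with StAR promoter reporter and SF1 expression vector; 0% = vehicle on cells with receptor and 100% = vehicle on cells lacking receptor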)", "details": "cell-based SF1 luciferase reporter, at 3.6 µM, active compounds read high"}, "[6]": {"assay": "compounds suppressing VP16-driven luciferase signal – cell-based, luminescence, high throughput, counter-screen for LRH-1 inverse agonist project (AID 651615; in the data active = inhibition above about 33%)", "details": "Gal4-VP16 luciferase reporter cells, at 3.6 µM, active compounds read high"}, "[7]": {"molecular_target": "Nuclear receptor coactivator 1 (Homo sapiens) (UniProt Q15788)", "sequence (Q15788 whole entry, looked up, the tested form may be a part)": "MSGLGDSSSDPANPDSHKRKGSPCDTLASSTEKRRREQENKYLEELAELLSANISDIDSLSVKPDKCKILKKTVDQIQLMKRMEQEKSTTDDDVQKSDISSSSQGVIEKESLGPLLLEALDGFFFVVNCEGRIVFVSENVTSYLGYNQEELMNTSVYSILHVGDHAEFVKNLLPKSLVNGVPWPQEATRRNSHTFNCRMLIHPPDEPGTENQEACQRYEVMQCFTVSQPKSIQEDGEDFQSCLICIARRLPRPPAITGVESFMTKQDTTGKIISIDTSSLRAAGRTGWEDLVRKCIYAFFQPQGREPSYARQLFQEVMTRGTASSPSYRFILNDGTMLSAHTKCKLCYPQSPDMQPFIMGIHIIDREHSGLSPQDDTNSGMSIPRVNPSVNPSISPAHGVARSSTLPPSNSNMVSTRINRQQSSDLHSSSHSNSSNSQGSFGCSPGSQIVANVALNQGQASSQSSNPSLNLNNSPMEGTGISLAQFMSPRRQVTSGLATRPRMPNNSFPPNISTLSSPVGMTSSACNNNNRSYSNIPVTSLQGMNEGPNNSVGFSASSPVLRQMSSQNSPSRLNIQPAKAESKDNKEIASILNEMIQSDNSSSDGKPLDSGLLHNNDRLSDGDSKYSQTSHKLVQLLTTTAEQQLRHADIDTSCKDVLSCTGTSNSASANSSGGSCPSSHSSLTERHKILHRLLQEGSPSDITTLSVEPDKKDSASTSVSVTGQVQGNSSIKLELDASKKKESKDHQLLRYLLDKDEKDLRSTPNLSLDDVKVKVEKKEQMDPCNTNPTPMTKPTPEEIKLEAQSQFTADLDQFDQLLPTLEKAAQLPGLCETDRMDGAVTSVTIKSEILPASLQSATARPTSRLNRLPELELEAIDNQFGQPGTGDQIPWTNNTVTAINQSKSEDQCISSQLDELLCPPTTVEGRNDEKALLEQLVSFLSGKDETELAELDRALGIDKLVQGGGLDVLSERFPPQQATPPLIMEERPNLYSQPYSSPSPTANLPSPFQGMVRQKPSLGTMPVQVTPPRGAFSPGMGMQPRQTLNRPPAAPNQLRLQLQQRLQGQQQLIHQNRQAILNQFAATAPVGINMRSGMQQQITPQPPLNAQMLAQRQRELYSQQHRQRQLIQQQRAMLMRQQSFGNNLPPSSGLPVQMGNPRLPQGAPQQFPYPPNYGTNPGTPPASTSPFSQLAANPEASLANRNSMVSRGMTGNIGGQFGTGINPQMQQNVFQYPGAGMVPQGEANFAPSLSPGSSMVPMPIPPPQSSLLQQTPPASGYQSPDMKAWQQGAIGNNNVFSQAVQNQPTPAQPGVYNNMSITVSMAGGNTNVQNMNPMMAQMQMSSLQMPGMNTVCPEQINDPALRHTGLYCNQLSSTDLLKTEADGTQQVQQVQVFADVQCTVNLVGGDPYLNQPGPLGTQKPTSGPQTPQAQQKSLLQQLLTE", "assay": "NCOA1 GAL4-fusion reporter inhibition – cell-based, luminescence, quadruplicate, confirmation (AID 588820;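 active = mean inhibition above 46.68%, the untreated control wells mean plus 3 SD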;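 note: 0% = DMSO wells and 100% = gossypol 36 µM treated wells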)", "details": "HEK293 GAL4-SRC1 luciferase reporter, at 3.6 µM, active compounds read high"}, "[8]": {"assay": "repression of VP16-driven luciferase reporter – cell-based, luminescence, high throughput, counter-screen for SRC1 inhibitor project (AID 588824)", "details": "cell-based VP16 transactivation luciferase luminescence; at 3.6 µM; active compounds read high"}, "[9]": {"system": "transactivating tegument protein VP16 (Human herpesvirus 1)", "assay": "compounds suppressing VP16-driven luciferase signal – cell-based, luminescence, single concentration, counter-screen for SRC2 inhibitor project (AID 652007; in the data active = inhibition above about 36%)", "details": "cell-based VP16 transactivation luciferase reporter, at 8.9 µM, active compounds read high"}, "[10]": {"molecular_target": "Nuclear receptor coactivator 2 (Homo sapiens) (UniProt Q15596)", "assay": "inhibition of GAL4-SRC2 driven luciferase expression – cell-based, luminescence, HEK293, triplicate, confirmation (AID 652008;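 active = mean inhibition above 46.5%, the solvent-only control mean plus 3 SD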;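 note: 0% = DMSO-treated cells and 100% = Gossypol at 36 µM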)", "details": "HEK293 GAL4-SRC2 luciferase reporter, at 8.9 µM, active compounds read high"}}, "note": "A number with no mark means an inactive call. Activity calls are given as the source filed them. Cut-off read from the data, not from the text of the source, unless noted: active = inhibition above about 25%; inactive = the rest."}
{"smiles": "C1=NCCc2c1[nH]c1ccccc21", "values": [{"measurement": "inhibition", "setting": "[1]", "value": 27.8, "unit": "%"}, {"measurement": "inhibition", "setting": "[2]", "value": -13.4, "unit": "%"}, {"measurement": "inhibition", "setting": "[3]", "value": 14.4, "unit": "%"}, {"measurement": "inhibition", "setting": "[4]", "value": "50.2% (active)"}, {"measurement": "inhibition", "setting": "[5]", "value": "44.8% (active)"}, {"measurement": "inhibition", "setting": "[6]", "value": -11.6, "unit": "%"}]}
{"smiles": "CCCCC(CC)COCCCN=Cc1c(O)[nH]c(=S)[nH]c1=O", "note": "(stereo not drawn)", "values": [{"measurement": "inhibition", "setting": "[7]", "value": 29.9, "unit": "%"}, {"measurement": "inhibition", "setting": "[8]", "value": 17.5, "unit": "%"}]}
{"smiles": "C[C@H]1CCC/C=C/[C@@H]2C[C@H](O)C[C@H]2[C@@H](O)/C=C/C(=O)O1", "values": [{"measurement": "inhibition", "setting": "[1]", "value": "64.3% (active)"}, {"measurement": "inhibition", "setting": "[2]", "value": "77.3% (active)"}, {"measurement": "inhibition", "setting": "[3]", "value": "81.5% (active)"}, {"measurement": "inhibition", "setting": "[4]", "value": "85.4% (active)"}, {"measurement": "inhibition", "setting": "[5]", "value": "80% (active)"}, {"measurement": "inhibition", "setting": "[6]", "value": "74.8% (active)"}]}
{"smiles": "CC(=O)c1cn(Cc2ccccc2F)c2ccccc12", "values": [{"measurement": "inhibition", "setting": "[7]", "value": -1.96, "unit": "%"}, {"measurement": "inhibition", "setting": "[8]", "value": "35.7% (active)"}]}
{"smiles": "C[C@H]1CCC[C@H](O)CCCCCc2cc(O)cc(O)c2C(=O)O1", "values": [{"measurement": "inhibition", "setting": "[7]", "value": -4.86, "unit": "%"}, {"measurement": "inhibition", "setting": "[8]", "value": 15.5, "unit": "%"}]}
{"smiles": "CCN(CC)C(=O)c1ccc(NC(=O)c2ccc(-n3cncn3)c([N+](=O)[O-])c2)cc1", "values": [{"measurement": "inhibition", "setting": "[7]", "value": -2.4, "unit": "%"}, {"measurement": "inhibition", "setting": "[8]", "value": 5.45, "unit": "%"}]}
{"smiles": "CCCOC(=O)c1ccc(-[n+]2c(-c3ccccc3)cc(-c3ccccc3)cc2-c2ccccc2)cc1", "values": [{"measurement": "inhibition", "setting": "[1]", "value": "44.1% (active)"}, {"measurement": "inhibition", "setting": "[2]", "value": "65.5% (active)"}, {"measurement": "inhibition", "setting": "[3]", "value": "64.9% (active)"}, {"measurement": "inhibition", "setting": "[4]", "value": "110% (active)"}, {"measurement": "inhibition", "setting": "[5]", "value": "88.8% (active)"}, {"measurement": "inhibition", "setting": "[6]", "value": "96.6% (active)"}, {"measurement": "inhibition", "setting": "[9]", "value": 31.1, "unit": "%"}, {"measurement": "inhibition", "setting": "[10]", "value": 31.8, "unit": "%"}]}
{"smiles": "O=c1[nH]c2ccccc2n1C1CCN(C(c2cc3ccccc3o2)c2nnnn2-c2ccc3c(c2)OCCO3)CC1", "note": "(stereo not drawn)", "values": [{"measurement": "inhibition", "setting": "[7]", "value": -27.1, "unit": "%"}, {"measurement": "inhibition", "setting": "[8]", "value": 8.97, "unit": "%"}]}
{"smiles": "CC(C)c1oc(=O)cc2c1[C@@H](O)[C@H]1OC(=O)[C@@]3(C)C[C@@H](O)[C@@H](O)[C@@]2(C)C13", "note": "(stereo partly drawn)", "values": [{"measurement": "inhibition", "setting": "[1]", "value": "79.4% (active)"}, {"measurement": "inhibition", "setting": "[2]", "value": "67.4% (active)"}, {"measurement": "inhibition", "setting": "[3]", "value": "84.4% (active)"}, {"measurement": "inhibition", "setting": "[4]", "value": "104% (active)"}, {"measurement": "inhibition", "setting": "[5]", "value": "90% (active)"}, {"measurement": "inhibition", "setting": "[6]", "value": "77.4% (active)"}, {"measurement": "inhibition", "setting": "[9]", "value": 8.02, "unit": "%"}, {"measurement": "inhibition", "setting": "[10]", "value": 13.1, "unit": "%"}]}
{"smiles": "CNC(=O)c1cccn(Cc2ccc(C(F)(F)F)cc2)c1=O", "values": [{"measurement": "inhibition", "setting": "[1]", "value": 30.3, "unit": "%"}, {"measurement": "inhibition", "setting": "[2]", "value": -34.3, "unit": "%"}, {"measurement": "inhibition", "setting": "[3]", "value": "47.7% (active)"}, {"measurement": "inhibition", "setting": "[4]", "value": "65.9% (active)"}, {"measurement": "inhibition", "setting": "[5]", "value": "54.3% (active)"}, {"measurement": "inhibition", "setting": "[6]", "value": -78.8, "unit": "%"}]}
{"smiles": "CN1CCN(c2cc(N3CCCCCC3)c(F)cc2[N+](=O)[O-])CC1", "values": [{"measurement": "inhibition", "setting": "[7]", "value": -15.1, "unit": "%"}, {"measurement": "inhibition", "setting": "[8]", "value": -7.21, "unit": "%"}]}
{"smiles": "CCCCn1nnnc1C(CCSC)N1CCC(n2c(=O)[nH]c3ccccc32)CC1", "note": "(stereo not drawn)", "values": [{"measurement": "inhibition", "setting": "[7]", "value": -63.4, "unit": "%"}, {"measurement": "inhibition", "setting": "[8]", "value": 6.98, "unit": "%"}]}
